Measured values from PubChem BioAssay (NCI).
Compounds without any hit were thinned out: in the full panel of roughly 83,000, 20% have a hit.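 Each cell line was grown in a 96-well plate and treated with one concentration of compound for 48 hours. Values below 10 were considered active.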 Unmarked numbers belong to inactive results. Activity calls are given as the source filed them.

Key:
Experiment in all cases: NCI-60 one-dose screen, 48 h (100 = growth as untreated, 0 = no growth, -100 = all killed)
Conditions in all cases: 10 µM unless noted
[1] = tested on: T-47D breast
[2] = tested on: BT-549 breast
[3] = tested on: MDA-MB-435 melanoma
[4] = tested on: SW-620 colon
[5] = tested on: MCF7 breast
[6] = tested on: HCT-116 colon
[7] = tested on: HCC-2998 colon
[8] = tested on: KM12 colon

Row | SMILES | growth [1] | growth [2] | growth [3] | growth [4] | growth [5] | growth [6] | growth [7] | growth [8]
1 | CCOC(=O)c1c(C)oc2ncnc(N3CCN(C(=S)Nc4ccccc4)CC3)c12 | 78.7% | 92.4% | 102% | 90.5% | 93.1% | 97.3% | 99.3% | 96.4%
2 | COc1cccc(-c2nc3sccn3c2-c2ccnc(NCCCNS(=O)(=O)c3cccc(Cl)c3)c2)c1 | -4.56% (active) | 20.2% | 37.4% | 67.5% | 44.4% | 34% | 81.6% | 64.8%
3 | Cc1cc(N2CCOCC2)nc(NCc2cc(Nc3ccnc4cc(Cl)ccc34)ccc2F)n1 | -34.9% (active) | -37.7% (active) | -79.5% (active) | -69.9% (active) | -55.9% (active) | -78.4% (active) | -69% (active) | -61.9% (active)
4 | O=C1/C(=C/C(Cl)=C/c2ccccc2)SC(=S)N1CCc1ccc(O)cc1 | -34.4% (active) | 11.6% | -30.7% (active) | 4.79% (active) | 26.4% | -62.3% (active) | -68.1% (active) | -31.6% (active)
5 | O=C(CN1C(=O)/C(=C/c2ccc(Cl)cc2)SC1=S)NCCCN1CCOCC1 | 84.3% | 102% | 102% | 102% | 92.8% | 102% | 102% | 104%
6 | COc1cc(/C=C/c2cc(/C=C/c3ccc(O)c(OC)c3)n(-c3c(C)cccc3C)c(=O)n2)ccc1O | -4.26% (active) | -18.1% (active) | 2.28% (active) | 7.79% (active) | 1.69% (active) | 8.26% (active) | 24.1% | 11.6%
7 | O=C1c2cc3c(cc2-c2c1c1ccc(F)cc1c(=O)n2C[C@H](O)[C@@H](O)[C@H](O)CO)OCO3 | -4.06% (active) | -21.3% (active) | -76.2% (active) | 7.68% (active) | 4.18% (active) | 9.8% (active) | -8.31% (active) | 7.39% (active)
8 | Clc1ccc2c(NCCCNc3nc(-n4ccnc4)nc4ccccc34)ccnc2c1 | 70.3% | 82.8% | 92.6% | 89.8% | 76.5% | 88.3% | 106% | 88.5%
9 | CCCOc1cc2ccccc2cc1C(=O)Nc1nc(NC)c2c(ccc3nccc32)[nH]1 | -52.5% (active) | -27.4% (active) | -89.2% (active) | -75% (active) | -61.9% (active) | -72.3% (active) | -70.5% (active) | -72.2% (active)
10 | Oc1cccc(-c2nc(N3CCOCC3)c3c4c(sc3n2)CCCC4)c1 | 9.18% (active) | 45.4% | 59.7% | 63.3% | 42% | 66.5% | 81.9% | 62.6%
11 | NC1=C(Cl)C(=O)c2ccc(S(N)(=O)=O)cc2C1=O | -46.1% (active) | -91.5% (active) | -86.8% (active) | -77.9% (active) | -49.5% (active) | -90.1% (active) | -97.1% (active) | -72.1% (active)
12 | Cn1c(NCCc2ccc(O)c(O)c2)nc2c1c(=O)n(Cc1ccc(Br)cc1)c(=O)n2C | 53.3% | 73% | 79% | 81.4% | 80% | 67.4% | 94% | 76%
13 | Cc1cc2nc(NC(=O)CN3CCN(CCN4C(=O)c5cccc6cccc(c56)C4=O)CC3)sc2cc1C | 83.9% | 86.1% | 91.4% | 96% | 74.8% | 74.7% | 101% | 92.5%
14 | COc1cc2c(cc1-c1c(C)noc1C)ncc1nc(C3CCOCC3)n([C@@H](C)COC(F)F)c12 | 38.1% | 64.1% | 39.7% | 63.4% | 18.4% | 30.5% | 43.3% | 48.8%
15 | O=C(CCN1C(=O)/C(=C/c2ccc(Cl)cc2)SC1=S)NCCCN1CCOCC1 | 90.8% | 106% | 98.9% | 100% | 90.1% | 98.7% | 105% | 104%
16 | FC(F)(F)c1ccc(-c2cn3nc(-c4c[nH]c5ccc(Br)cc45)sc3n2)cc1 | 67.6% | 105% | 100% | 97.3% | 74.9% | 93.1% | 95.6% | 87.3%
17 | Brc1ccc(-c2csc(Nc3ccccn3)n2)cc1 | 53.7% | 112% | 88.5% | 103% | 34.5% | 81.3% | -5.04% (active) | 86.4%
18 | Cc1cc(N2CCOCC2)nc(N[C@@H]2CCC[C@H](Nc3ccnc4cc(Cl)ccc34)C2)n1 | -56.6% (active) | 26% | -83% (active) | -1.97% (active) | 5.31% (active) | -6.15% (active) | 11.2% | 20.6%
19 | CCOc1cc2ncc(C#N)c(Nc3ccc(F)c(Cl)c3)c2cc1NC(=O)CC1CCSS1 (configuration not stated) | -48.4% (active) | -25.3% (active) | -92.1% (active) | -49% (active) | -34.7% (active) | -61.7% (active) | -74% (active) | -77.6% (active)
20 | CCCCN1CCCn2c1nc1c2c(=O)n(CCC)c(=O)n1CCC | 101% | 98.1% | 102% | 96% | 100% | 98.3% | 104% | 100%
21 | Cc1ccc(C2=NN3C(C2)c2cc(Br)ccc2OC32CCN(Cc3ccccc3)CC2)o1 (configuration not stated) | 86.6% | 92.4% | 94% | 97.2% | 77.3% | 99.6% | 97.9% | 95.4%
22 | CCOC(=O)c1c(C(=O)OCC)c2cc(-c3ccn4c(C(=O)c5ccccc5)c(C(=O)OCC)c(C(=O)OCC)c4c3)ccn2c1C(=O)c1ccccc1 | 82.5% | 93.4% | 99.9% | 105% | 92.9% | 103% | 95.2% | 87.7%
23 | COCCNc1ccc2c3c(cccc13)C(=O)N(CCN(C)C)C2=O | -10.9% (active) | 17.7% | 25.9% | 24.5% | -16.5% (active) | 10.9% | 28.6% | 24.9%
24 | COc1cc(CNc2oc(-c3ccccc3)c(-c3ccccc3)c2C#N)cc(CN2CCN(C)CC2)c1O | 74% | 76.4% | 40.5% | 31.8% | 14.9% | 36.7% | 37.4% | 66.7%
25 | Cc1cc2nc3[nH]c4ccccc4c3nc2cc1C | 58.9% | 92.4% | 120% | 73.3% | 48.2% | 46.1% | 98.4% | 77.9%
26 | O=C1NC(=Nc2ccc(O)cc2)S/C1=C\c1cccc(Cl)c1 | 76% | 64.9% | 2.14% (active) | 30.7% | 18.6% | 24.2% | 83.8% | 21.9%
27 | COc1ccc(-n2nc(C)c3c(Nc4ccc(NC(=O)Nc5c(Cl)cccc5Cl)cc4)ncnc32)cc1 | 40% | 57.9% | 49.1% | 48.6% | 58.5% | 25% | 51% | 18%
28 | COc1ccc(C2CC(c3ccc(Cl)cc3)=NN2/C=C2\SC(=S)N(NC(=O)Cc3ccccc3Nc3c(Cl)cccc3Cl)C2=O)cc1 (configuration not stated) | 49.5% | 79% | 89.3% | 90% | 74.1% | 56.3% | 90.4% | 85.4%
29 | c1ccc(CCNc2ncnc3[nH]ncc23)cc1 | 79.3% | 97.7% | 112% | 113% | 130% | 98.3% | 115% | 109%
